About 79,000 compounds went through this panel and 15% of them were active in at least one assay; those are over-represented in the sample as a whole. Activity calls are given as the source filed them. No stated cut-off is given here; in the data, active means growth inhibition above about 70%; inactive means the rest.

The assay is described as follows: NCI Yeast Anticancer Drug Screen. Data for the mec2-1 strain (AID 157). The settings on record: S. cerevisiae mec2-1 strain, at 5.0 µM (retest, dose inferred, filed as 0.5), hits give high values. In short, it runs like this: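 Compounds were applied to mec2-1 yeast cells. Their growth was then compared with that of vehicle-treated cultures to give growth inhibition.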
For `CCCc1cc(C(=O)OCC)cc(CCC)c1O`, the growth inhibition is -47% (inactive).

As to `CC(C)[N+]([O-])(CCCNc1c2ccccc2nc2cccc([N+](=O)[O-])c12)C(C)C`, the growth inhibition was 68% (inactive).

Regarding `COc1cc2c3c(cccc3c1)C(=O)N(CCN(C)C)C2=O`, the growth inhibition was 8% (inactive).

For `NC(=O)NN=C(CS)CS`, the growth inhibition was 1% (inactive).

In the case of `Cc1ccc(NC(=O)/C(Cl)=C(\Cl)C(=O)O)cc1C`, the growth inhibition is 15% (inactive).

On to `CCN(CC)CC[n+]1ccc2c(C)c3[nH]c4ccc(O)cc4c3c(C)c2c1`, for which the growth inhibition was 9% (inactive).

Regarding `CC(CC(C)(C)[N+](C)(C)C)[N+](C)(C)C` (centres undefined), the growth inhibition is 19% (inactive).

As for `COc1ccc(OC)c2cc3ccccc3cc12`, the growth inhibition was 63% (inactive).

Consider `Nc1ncncc1C(C1=C(O)COC1=O)C1=C(O)COC1=O`, for which the growth inhibition is -15% (inactive).

As to `CSC1=NNC(SC)=NN1`, the growth inhibition was 44% (inactive).

Take `Cc1c(Cl)ccc2c1S(=O)(=O)c1cccc(Cl)c1-2`: the growth inhibition was 100% (active).

On to `[O-][n+]1c2ccc(O)cc2nc2ccc(Cl)cc21`, for which the growth inhibition is 5% (inactive).

For the compound `COc1ccc2ccc3ccccc3c2c1C=O`, the growth inhibition is 9% (inactive).

On to `Nc1ccc2c(c1)C(=O)c1cccc(N)c1C2=O`, for which the growth inhibition was 17% (inactive).

Consider `O=C(c1ccc(Cl)cc1Cl)C(Cl)Cl`, for which the growth inhibition is 40% (inactive).

In the case of `COc1cc(C(=O)/C=C/c2ccccc2O)ccc1O`, the growth inhibition is 80% (active).

Regarding `O=Cc1cccc2ccc3ccccc3c12`, the growth inhibition is -45% (inactive).

For the compound `O=C(Nc1ccc(Cl)cc1)OCC#CCCl`, the growth inhibition is 6% (inactive).

On to `Cn1ccnc1Oc1ccc(Cl)cc1`, for which the growth inhibition was -46% (inactive).

With `c1ccc2c(c1)C(=NCCCN1CCCCCC1)c1cccn1-2`, the growth inhibition was 0% (inactive).

Consider `C/C(=N\O)C1CC2C=C(C#N)C1N(Cc1ccccc1)C2` (centres undefined), for which the growth inhibition was -16% (inactive).

For the compound `O=[N+]([O-])C(=C(Sc1ccccc1)Sc1ccccc1)C(Cl)=C(Cl)Cl`, the growth inhibition is 22% (inactive).

As for `CCCCCCCCCC/C=C\C(=O)O`, the growth inhibition was 36% (inactive).

`COc1ccc(N=C2C(=O)Nc3ccc(Br)cc32)cc1`: the growth inhibition was 48% (inactive).

Regarding `COc1ccccc1C(=O)OCC1CCCN2CCCCC12` (centres undefined), the growth inhibition was 53% (inactive).

For the compound `CC(C)(Br)C(=O)/C=C/c1ccc(Cl)c(Cl)c1`, the growth inhibition is 16% (inactive).

In the case of `Nc1ccccc1CC(O)C(=O)O` (centres undefined), the growth inhibition was 3% (inactive).

With `CC(=O)N/N=C/C(C)(C)C(C)(C)/C=N/NC(C)=O`, the growth inhibition was 4% (inactive).

`CN(C)c1nc2sc3c(c2c(=O)o1)CCCC3`: the growth inhibition was -4% (inactive).

For `CC(C)OC(=O)Oc1ccccc1OC(=O)OC(C)C`, the growth inhibition is -15% (inactive).

For the compound `Cc1ccc(N)c(S)c1`, the growth inhibition is -19% (inactive).

Consider `O=C(O)c1ccccc1NC(=S)c1ccccc1`, for which the growth inhibition is 63% (inactive).

Take `COC(=O)c1ccc(NCC2=CC(=O)C=CC2=O)cc1O`: the growth inhibition is 13% (inactive).

On to `NC(N)=N/N=C\c1c2ccccc2cc2ccccc12`, for which the growth inhibition was 18% (inactive).

For `COC(=O)CSSCc1ccc([N+](=O)[O-])cc1`, the growth inhibition was -8% (inactive).

For `CCS(=O)(=O)c1ccc(/C=C/C=N/NC(=S)NCC(C)C)cc1`, the growth inhibition is -25% (inactive).

With `N#CC(C(=O)Nc1ccccc1)C1=C(Cl)C(=O)c2ccccc2C1=O` (centres undefined), the growth inhibition was 73% (active).

As to `C[C@H](CCC(=O)NN)[C@H]1CC[C@H]2[C@@H]3CC[C@@H]4C[C@H](O)CC[C@]4(C)[C@H]3CC[C@]12C`, the growth inhibition is 0% (inactive).

For the compound `CC[n+]1ccc2c(C)c3[nH]c4ccc(O)cc4c3c(C)c2c1`, the growth inhibition was 1% (inactive).

Values taken from PubChem BioAssay (NCI).
